Results reported in the supplement of paper PMC10646978.
± gives the standard deviation.

Tests used:
Conditions in all cases: modulator concentration 10 µM
[1] = tested on: RAW-Dual (murine macrophage reporter line); assay: NF-kB reporter (SEAP) activity fold change vs agonist alone; higher = enhanced NF-kB activity
In short: (§1)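 In 384-well plates holding 50 000 RAW-Dual murine macrophage reporter cells per well, compound at 10 μM final was pre-incubated for 1 hour at 37 °C, after which a PRR agonist was added overnight. Supernatant SEAP read with QUANTI-Blue at 620 nm absorbance reported NF-κB, and Lucia luciferase read with QUANTI-Luc luminescence reported IRF. Fold change values come from dividing each reporter signal by the mean of agonist-only control wells on the same plate, averaged over replicate plates with propagated errors.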

[2] = tested on: RAW-Dual (murine macrophage reporter line); assay: IRF reporter (Lucia luciferase) activity fold change vs agonist alone; higher = enhanced IRF activity
In short: as §1

[3] = tested on: RAW-Dual (murine macrophage reporter line); assay: viability score (confluency relative to resting cells, overnight) (fraction); higher = more viable, active = viable (0.7 or more)
In short: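 RAW-Dual macrophages in 384-well plates were incubated overnight with compound, final concentration 10 μM. Confluency images from IncuCyte were processed in IncuCyte software into two masks covering all imaged wells. The viability score is each well's confluency relative to resting cells, and a compound met the cutoff when both masks exceeded 70% of resting cells.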

[4] = agonist: CpG ODN 1826 0.5 ug/mL

Compound | NF-kB reporter [1, 4] | NF-kB reporter ([1]; agonist: LPS 0.1 ug/mL) | NF-kB reporter ([1]; agonist: MPLA […]) | IRF reporter ([2]; agonist: 3'3'-cGAMP 10 ug/mL) | IRF reporter ([2]; agonist: LPS 0.1 ug/mL) | IRF reporter ([2]; agonist: MPLA […]) | viability score [3]
COc1ccc(Cl)c(Nc2nc3ccccc3nc2NS(=O)(=O)c2cccc(NC(=O)C(C)(C)N)c2)c1 | 0.841 ± 0.23 | 1.05 ± 0.12 | 1.11 ± 0.087 | 0.221 ± 0.013 | 1.21 ± 0.13 | 1.32 ± 0.3 | 0.592 (inactive)
CCCOc1cccc(C(=O)Nc2cccc(S(N)(=O)=O)c2)c1 | 1.11 ± 0.13 | 0.97 ± 0.057 | 0.945 ± 0.058 | 0.918 ± 0.039 | 1.39 ± 0.14 | 1.05 ± 0.27 | 1 (active)
COCCCOc1ccnc(CS(=O)c2nc3ccccc3[nH]2)c1C (configuration not stated) | 1.24 ± 0.3 | 1.07 ± 0.098 | 1.11 ± 0.11 | 0.839 ± 0.029 | 1.22 ± 0.13 | 1.28 ± 0.23 | 0.98 (active)
CC(C)Sc1ccc(CC(=O)Nc2cnoc2)cc1 | 0.869 ± 0.044 | 1.01 ± 0.09 | 1.15 ± 0.095 | 0.848 ± 0.051 | 1.01 ± 0.24 | 1.1 ± 0.4 | 0.912 (active)
COc1ccccc1C(=O)Nc1ccc(Nc2ccc(-n3cccn3)nn2)cc1 | 2.27 ± 0.12 | 1.36 ± 0.12 | 1.91 ± 0.092 | 0.334 ± 0.017 | 1.45 ± 0.094 | 1.11 ± 0.1 | 0.721 (active)
NC(=O)Cn1c(COc2ccccc2Cl)nc2ccccc21 | 1.35 ± 0.32 | 1.03 ± 0.051 | 0.96 ± 0.07 | 1.01 ± 0.034 | 1.26 ± 0.16 | 1.27 ± 0.21 | 0.994 (active)
CCOC(=O)C1=C(CC)NC2=C(C(=O)CCC2)C1c1ccccc1I (configuration not stated) | 0.996 ± 0.11 | 1.02 ± 0.13 | 0.982 ± 0.1 | 0.921 ± 0.032 | 1.27 ± 0.16 | 1.05 ± 0.19 | 0.975 (active)
O=C(Nc1ccccn1)NC1CCS(=O)(=O)C1 (configuration not stated) | 0.659 ± 0.37 | 0.918 ± 0.22 | 0.748 ± 0.14 | 0.881 ± 0.12 | 1.34 ± 0.085 | 1.23 ± 0.23 | 0.948 (active)
O=C(Nc1nc(CC(=O)N2CCc3ccccc3C2)cs1)c1ccc(Cl)cc1 | 1.05 ± 0.054 | 1.13 ± 0.09 | 0.845 ± 0.047 | 1.01 ± 0.056 | 1.16 ± 0.11 | 1.21 ± 0.15 | 1.01 (active)
COc1ccc(OC)c(Nc2nc(-c3c(C)nc4ncccn34)cs2)c1 | 2.14 ± 0.18 | 1.35 ± 0.12 | 1.09 ± 0.083 | 0.3 ± 0.014 | 0.381 ± 0.035 | 0.361 ± 0.066 | 0.907 (active)
CCC1(O)C(=O)OCc2c1cc1n(c2=O)Cc2cc3cc(O)ccc3nc2-1 (configuration not stated) | 2.02 ± 0.62 | 1.28 ± 0.11 | 2.19 ± 0.4 | 2.67 ± 0.16 | 2.12 ± 0.24 | 1.89 ± 0.32 | 0.851 (active)
Cc1ccc(C(=O)N2N=C(c3ccc(Cl)cc3)CC2(O)C(F)(F)F)o1 (configuration not stated) | 0.721 ± 0.06 | 0.82 ± 0.054 | 0.974 ± 0.097 | 0.975 ± 0.06 | 1.33 ± 0.077 | 1.42 ± 0.16 | 1 (active)
COc1cc(NC(=O)COc2cc(C)c(Cl)c(C)c2)cc(OC)c1 | 1.02 ± 0.18 | 0.954 ± 0.078 | 0.854 ± 0.098 | 0.93 ± 0.025 | 1.06 ± 0.12 | 1.04 ± 0.12 | 1 (active)
S=C(NC12CC3CC(CC(C3)C1)C2)N1CCOCC1 | 1.14 ± 0.11 | 1.06 ± 0.074 | 1.07 ± 0.039 | 1.01 ± 0.13 | 1.07 ± 0.1 | 1.15 ± 0.12 | 1 (active)
Brc1ccc2ncnc(Nc3ccccc3)c2c1 | 1.03 ± 0.12 | 1.25 ± 0.097 | 1.04 ± 0.029 | 0.357 ± 0.021 | 0.629 ± 0.039 | 0.731 ± 0.08 | 1 (active)
CCOc1ccc(C=NNc2nc(C)cs2)c(O)c1 | 0.949 ± 0.087 | 0.965 ± 0.13 | 1.03 ± 0.073 | 0.624 ± 0.024 | 0.988 ± 0.069 | 0.981 ± 0.15 | 0.999 (active)
Cl.Cn1cc(C(=O)[C@@H]2CCc3nc[nH]c3C2)c2ccccc21 | 0.806 ± 0.078 | 0.83 ± 0.11 | 0.878 ± 0.027 | 0.906 ± 0.056 | 0.973 ± 0.11 | 1.01 ± 0.078 | 0.997 (active)
O=C1C(CCC(O)c2ccc(F)cc2)C(c2ccc(O)cc2)N1c1ccc(F)cc1 (configuration not stated) | 1.09 ± 0.085 | 0.898 ± 0.16 | 1.04 ± 0.098 | 0.942 ± 0.034 | 1.16 ± 0.2 | 1.18 ± 0.25 | 1.01 (active)
CS(=O)(=O)c1cccc(C[C@H](NC(=O)c2c(Cl)cc3c(c2Cl)CCN(C(=O)c2ccc4ccoc4c2)C3)C(=O)O)c1 | 1.12 ± 0.17 | 1.22 ± 0.23 | 1.97 ± 1.1 | 1.07 ± 0.084 | 1.37 ± 0.41 | 1.31 ± 0.1 | 0.983 (active)
Cc1ccc2oc(-c3cccc(NC(=O)C(C)C)c3C)nc2c1 | 0.792 ± 0.062 | 0.908 ± 0.068 | 0.972 ± 0.094 | 0.848 ± 0.04 | 1.16 ± 0.068 | 1.33 ± 0.13 | 1.01 (active)
O=C(Nc1ccc(Cl)cc1)C(Sc1ccccc1)c1ccccc1 (configuration not stated) | 0.994 ± 0.11 | 1.02 ± 0.1 | 0.926 ± 0.065 | 0.989 ± 0.037 | 1.38 ± 0.26 | 1 ± 0.081 | 1.02 (active)
COc1ccc2cc(Br)ccc2c1CC(N)=O | 1.09 ± 0.086 | 1.07 ± 0.12 | 1.04 ± 0.046 | 0.89 ± 0.13 | 1.07 ± 0.072 | 0.961 ± 0.14 | 0.968 (active)
O=C1Nc2ccc(Cl)cc2[C@@](C#CC2CC2)(C(F)(F)F)O1 | 0.352 ± 0.029 | 0.486 ± 0.024 | 0.631 ± 0.02 | 0.964 ± 0.056 | 0.715 ± 0.092 | 1.47 ± 0.2 | 0.114 (inactive)
Cc1nnc(NC(=O)CSc2nc3ccccc3[nH]2)s1 | 1.11 ± 0.094 | 1.01 ± 0.073 | 0.954 ± 0.078 | 1.14 ± 0.22 | 1.01 ± 0.13 | 1.05 ± 0.2 | 0.995 (active)
CCCCCOC(=O)COc1ccc(S(=O)(=O)c2ccc(OCC(=O)OCCCCC)cc2)cc1 | 0.959 ± 0.079 | 0.964 ± 0.094 | 1.12 ± 0.14 | 1.02 ± 0.032 | 1.33 ± 0.21 | 1.61 ± 0.25 | 1.03 (active)
CC1CCN(c2nccnc2Oc2ccc(C(=O)N3CCN(c4ccc(F)cc4)CC3)cc2)CC1 | 0.803 ± 0.071 | 1.1 ± 0.062 | 0.709 ± 0.047 | 0.684 ± 0.032 | 1.26 ± 0.18 | 1.11 ± 0.07 | 0.964 (active)
